Our source for the inhibition values is PubChem BioAssay AID493034 (The Scripps Research Institute Molecular Screening Center, 2011).

In all, about 2,400 compounds went through this assay and about 2,200 (92%) were called active. So high a share suggests a set chosen from earlier hits. The list shows a part of the results. A number with no mark means an inactive call.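 Rule for the calls: active = mean inhibition over triplicate runs exceeds the cutoff derived for the earlier primary screen (cut at about 25% in these data); inactive = the rest.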

Chain of Platelet-activating factor acetylhydrolase IB subunit alpha2 (Homo sapiens) (P68402 whole entry, looked up): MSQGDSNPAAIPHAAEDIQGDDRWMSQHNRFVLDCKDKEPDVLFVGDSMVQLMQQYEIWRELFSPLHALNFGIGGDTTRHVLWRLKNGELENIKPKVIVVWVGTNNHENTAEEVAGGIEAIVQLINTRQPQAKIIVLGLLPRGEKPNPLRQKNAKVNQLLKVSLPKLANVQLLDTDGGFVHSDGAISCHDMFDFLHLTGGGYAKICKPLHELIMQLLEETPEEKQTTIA

The test addresses Platelet-activating factor acetylhydrolase IB subunit alpha2 (Homo sapiens) (UniProt P68402). Put plainly: inhibition of human PAFAH1B2 catalytic subunit – biochemical, fluorescence polarization, FP-rhodamine probe, triplicate, confirmation (AID 493034).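 Note: 0% = enzyme with DMSO and 100% = wells lacking PAFAH1B2 protein; inhibitors lower polarization by leaving the probe unbound.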 The settings on record: recombinant PAFAH1B2, FP-rhodamine probe fluorescence polarization; at 3.39 µM; stronger effect = higher value.
`CN(Cc1ccccc1)C(=O)COC(=O)C12CC3CC(CC(Br)(C3)C1)C2`: the inhibition is 28.4% (active). As for `COc1cc(C=O)ccc1OCCSc1ccc(C)cc1`, the figure is 23%; as for `N#Cc1c(N)[nH]c2ccc(Sc3ccccc3)cc12`, 33.8% (active); as for `O=C(COC(=O)C1(c2ccc(F)cc2)CCCC1)N1CCN(C(=O)c2ccco2)CC1`, 20.3%. For the compound `CN(C(=O)COC(=O)c1ccc(Cl)c(S(=O)(=O)NCc2ccccc2)c1)C1CCS(=O)(=O)C1` (stereo unspecified), the inhibition is 19.1%.

Consider `CCNC(=S)NNC(=O)c1cc(-c2cccc(C)c2)nc2ccccc12`, for which the inhibition was 14.3%. Turning to `CC(C)(C)[C@H]1COC(=O)[C@@H](Cc2ccc(F)cc2)C/C=C\C[C@@H](CC(=O)N[C@H](CO)Cc2ccccc2)C(=O)N1`, the inhibition is 62.1% (active). With `CCc1ccc(C2CC(c3ccc(Cl)cc3)n3nc(N)nc3N2)cc1` (stereo unspecified), the inhibition is 30.1% (active). For `COc1ccc(CCN(C)Cc2c(O)ccc3cc(Br)ccc23)cc1OC`, the inhibition was 14.9%. Consider `O=C(O)CN1C(=O)/C(=C\c2cccc(OCc3ccc(Cl)cc3)c2)SC1=S`, for which the inhibition is 68.2% (active). For the compound `CC(NC(=O)COC(=O)C12CC3CC(CC(Br)(C3)C1)C2)c1ccccc1` (stereo unspecified), the inhibition is 31% (active).

As for `Cc1ccc(S(=O)(=O)CCC(=O)NCCN2C(=O)S/C(=C/c3ccc(F)cc3)C2=O)cc1`, the inhibition was 21.1%. As for `Cc1cc(NC(=S)N(Cc2ccc(Br)cc2)Cc2ccc(C(=O)O)cc2)ccc1Cl`, the figure is 1.23%; as for `CC(OC(=O)C1=COCCO1)C(=O)Nc1ncc(Cl)cc1Cl` (stereo unspecified), 3.49%.

As for `O=C(O)c1ccc(Cl)c(S(=O)(=O)N(Cc2ccccc2)c2ccc(F)cc2)c1`, the inhibition is 22.7%.

With `NC(=NCCc1ccc(Cl)cc1)NS(=O)(=O)c1ccccc1`, the inhibition was 49.9% (active).

Turning to `Cc1ccc(S(=O)(=O)N/N=C/c2cccn2-c2ccc(Cl)cc2)cc1`, the inhibition is 45% (active).

Consider `NNC(=S)NC1CCCCCCCCCCC1`, for which the inhibition was 47.2% (active).

Regarding `Cc1ccc(CNC(=O)Nc2ccc(Cl)cc2)cc1`, the inhibition was 1.92%. Consider `Cc1c(C(=O)N2CCOCC2)cc(C(C)(C)C)n1-c1ccccc1`, for which the inhibition was 41% (active). With `S=c1[nH]cnc2sc(-c3ccccc3)cc12` the figure was 37.9% (active). On to `COc1cc(/C=N/NC(=O)c2cc(C34CC5CC(CC(C5)C3)C4)[nH]n2)ccc1O`, for which the inhibition is 24.7% (active).

On to `CCCC(=O)Nc1sc(-c2ccccc2)c(-c2ccccc2)c1C(=O)O`, for which the inhibition is 43.5% (active). With `CC(C)(C)[C@H]1COC(=O)[C@@H](Cc2ccc(F)cc2)C/C=C\C[C@@H](CC(=O)N[C@@H](CO)Cc2ccccc2)C(=O)N1`, the inhibition was 32.7% (active). Consider `CC(=O)c1sc(NC(=O)C2(F)C(F)(F)C(F)(F)C(F)(F)C(F)(F)C2(F)F)nc1C`, for which the inhibition was 28.6% (active). With `O=C(O)COc1ccc(Br)cc1C(c1c(C(=O)O)[nH]c2ccccc12)c1c(C(=O)O)[nH]c2ccccc12` the figure was 46.4% (active); with `O=C(O)c1cc(NS(=O)(=O)c2ccc3ccccc3c2)ccc1O`, 35.9% (active); with `CC(CC(=O)NCCc1ccc(Cl)cc1)S(=O)(=O)c1ccc2c(c1)NC(=O)CO2` (stereo unspecified), 22.4%. `Cc1ccc2[nH]c(C(=O)O)c(NC(=O)[C@@H]3C[C@@H]3c3ccccc3)c2c1`: the inhibition is 17.5%. Regarding `O=C(O)CCc1ccc(-c2ccc(Br)cc2)n1-c1ccc(O)cc1`, the inhibition was 31.6% (active).

For the compound `Nc1n[nH]c2c1C1(CCCCC1)Cc1ccccc1-2`, the inhibition is 22%. For `CCCCCCCCN1[C@@H](CC(=O)O)c2ccc(C(F)(F)F)cc2S1(=O)=O`, the inhibition is 21.7%. Consider `CC(C(=O)O)N1C(=O)C2C3CC(C2C1=O)C1C(c2ccccc2)c2sc(=O)[nH]c2SC31` (stereo unspecified), for which the inhibition is 43.1% (active). For `N#Cc1ccc(S(=O)(=O)N2CCc3[nH]c4ccc(F)cc4c3C2)cc1`, the inhibition was 31.2% (active). As for `Cc1ccc(S(=O)(=O)N2[C@@H](c3ccc(C(C)(C)C)cc3)C(C(=O)O)=CC[C@H]2c2ccc(Cl)c(Cl)c2)cc1`, the figure is 58.5% (active). With `O=C(CNS(=O)(=O)c1ccccc1)NCC(=O)OCc1ccc(Br)cc1`, the inhibition is 23.9%. Turning to `CCc1ccc2[nH]c(O)c(N=NC3=NC(=O)CS3)c2c1`, the inhibition is 22.3%.

`O=C(CN1CCN(S(=O)(=O)c2ccc(Br)s2)CC1)NC1CCCCC1`: the inhibition was 22.8%. As to `Cc1ccc(SCc2[nH]nc3c2C2(CCSCC2)C(C#N)=C(N)O3)cc1`, the inhibition is 32.9% (active). Consider `C[C@H]1CN([C@@H](C)CO)C(=O)c2cccc(NC(=O)Nc3ccc(C(F)(F)F)cc3)c2O[C@@H]1CN(C)C(=O)Nc1ccc(F)cc1`, for which the inhibition was 57% (active).

For the compound `O=C(Oc1ccc(OC(=O)c2ccco2)c(S(=O)(=O)c2ccc(Br)cc2)c1)c1ccco1`, the inhibition was 34% (active). Regarding `N#Cc1c(-c2ccccc2)nc(SCC(=O)Nc2ccc(OC(F)(F)Cl)cc2)[nH]c1=O`, the inhibition was 76.1% (active).

As to `CCCCN(CC)C(=O)Cc1c(C(=O)O)[nH]c2ccc(Cl)cc12`, the inhibition was 41.1% (active). With `C[C@H](CO)N1C[C@H](C)[C@@H](CN(C)C(=O)Nc2ccc(C(F)(F)F)cc2)Oc2c(NC(=O)Nc3ccc4c(c3)OCO4)cccc2C1=O`, the inhibition is 44.2% (active). With `O=C(/C=C/c1ccc(O)c(O)c1)OCCc1ccccc1` the figure was 19.7%; with `O=C(O)c1ccc(CSCc2ccccc2Cl)o1`, 14.4%; with `O=C(O)c1sccc1SCc1ccc(Cl)cc1Cl`, 22.4%.

As for `Cc1ccccc1C(=O)c1cccn1CC(=O)NCc1ccc(Cl)cc1`, the inhibition was 23.1%. In the case of `O=C(O)c1[nH]c2ccccc2c1C(c1cc(Br)ccc1O)c1c(C(=O)O)[nH]c2ccccc12`, the inhibition is 89.5% (active).

Regarding `O=C(O/N=C1/CCCc2occc21)c1ccc(Cl)cc1Cl`, the inhibition was 19.3%.

Regarding `Cc1cc(C(C)(C)C)cc(S(=O)(=O)Nc2cccc(C(=O)O)c2)c1C`, the inhibition is 23.3%.

For `O=[N+]([O-])c1cc(C2Nc3cccc4cccc(c34)N2)ccc1Cl`, the inhibition was -0.07%. Turning to `CCN(Cc1ccccc1)C(=O)COC(=O)c1cc(S(=O)(=O)Nc2ccccc2OC)ccc1O`, the inhibition is 23.2%.

For `CCCCCCCCCCS(=O)(=O)N/N=C/c1ccc([N+](=O)[O-])cc1`, the inhibition was 20.3%. Turning to `Cc1ccc(S(=O)(=O)N2[C@@H](c3ccc(C(C)(C)C)cc3)C(C(=O)O)=CC[C@H]2c2ccc(C(C)C)cc2)cc1`, the inhibition is 89.3% (active). With `NS(=O)(=O)c1cccc(NC(=O)CC23CC4CC(C2)CC(CC(=O)Nc2cccc(S(N)(=O)=O)c2)(C4)C3)c1`, the inhibition is 27.4% (active). With `OC(c1ccccc1)(c1ccc(F)cc1)C(c1ccccc1)N1CCOCC1` (stereo unspecified), the inhibition was 21.9%.

Take `C[C@H](CO)N1C[C@H](C)[C@@H](CN(C)C(=O)Nc2ccc(C(F)(F)F)cc2)Oc2c(NC(=O)Nc3ccc(C(F)(F)F)cc3)cccc2C1=O`: the inhibition was 62.5% (active).

For the compound `CCOC(=O)c1sc(NC(=O)CN(CC(C)C)CC(C)C)c(C(=O)OCC)c1C`, the inhibition was 6.46%. As to `COc1ccc(/C=C\C(=O)CC(O)(c2ccccc2)C(F)(F)F)cc1` (stereo unspecified), the inhibition was 21.6%. With `Cc1ccc(C)c(NC(=S)NCCSc2ccc(Cl)cc2)c1`, the inhibition was 23.1%. For `O=C(CCc1ccc(O)cc1)c1c(O)cc(O)cc1O`, the inhibition is 22.2%. With `O=C(COC(=O)C12CC3CC(CC(Br)(C3)C1)C2)Nc1c(F)cccc1F` the figure was 35.8% (active); with `COC(=O)CSc1nnc(SCc2ccc(Cl)cc2)s1`, 20.6%; with `CC(=O)NN1C(=O)/C(=C/c2ccc(C(C)C)cc2)SC1=S`, 28.4% (active). As to `Nc1nn(S(=O)(=O)c2ccccc2)cc1-c1ccc([N+](=O)[O-])cc1`, the inhibition was 24%. Regarding `O=S(=O)(NC(=NCCc1ccc(Cl)cc1)c1ccccc1Cl)c1cccs1`, the inhibition was 110% (active). With `COC(=O)c1sc(-c2ccc(Cl)cc2)cc1NC(=O)COCC(=O)O`, the inhibition was 11.5%.

Consider `CCN(Cc1ccccc1)c1ccc(/C=N/NS(=O)(=O)c2cccc([N+](=O)[O-])c2)cc1`, for which the inhibition was 63.5% (active). `Cc1ccc(N2C(=O)CC(Sc3nc4ccccc4o3)C2=O)cc1Cl` (stereo unspecified): the inhibition is 20.1%. Regarding `CCOC(=O)C(CC(=O)O)=C(c1ccccc1)c1ccccc1`, the inhibition is 17.7%.

Regarding `O=C1NC[C@@H](c2ccccc2)OC(=O)[C@@H](Cc2ccc(F)cc2)CC/C=C/C[C@H]1CC(=O)N(CCO)Cc1ccccc1`, the inhibition was 57.9% (active). Consider `O=C(O)CCn1cc(/C=C/C(=O)c2ccc(Cl)cc2)c(-c2cccc(Br)c2)n1`, for which the inhibition was 47.4% (active). For `CN1CCN(S(=O)(=O)c2ccc(Sc3nnc(-c4cccs4)n3-c3ccccc3)nc2)CC1`, the inhibition is 21.5%. Take `Cc1ccc(NC(=O)O/N=C/c2ccc(Br)cc2)cc1`: the inhibition was 15.5%. With `C/C(CC(C)(C)C1CCCCC1)=N\NC(N)=S` the figure was 30.1% (active); with `C=CCSc1n[nH]c2nc3c(c(=O)n12)C1(CCCC1)Cc1ccccc1-3`, 46.3% (active); with `O=C(CNC(=O)c1cccc(Br)c1)N/N=C/c1cc(Br)cc(Br)c1O`, 33.1% (active). With `Clc1ccc(SCCCCn2ccnc2)cc1`, the inhibition is 62.5% (active). With `O=C(CSc1nc(C2CC2)nc2ccccc12)Nc1ccc2c(c1)OCCO2` the figure was 1.2%; with `Cc1nc(N)nc(N)c1/C=C/C(C)(C)c1ccc(Cl)cc1`, 66.2% (active); with `Oc1ccc(C23CC4CC(CC(C4)C2)C3)cc1O`, 33.2% (active). As to `CC(C)C1Nc2c(O)cc(Cl)c([N+](=O)[O-])c2C2C=CCC21` (stereo unspecified), the inhibition was 39.4% (active).

As for `CC(=O)C[C@@H](O)CC(=O)[C@H]1OC(=O)CCCCCCCCc2ccccc21`, the inhibition was 43.6% (active).

In the case of `Cc1ccc(S(=O)(=O)N2[C@@H](c3ccc(Br)cc3)C(C(=O)O)=CC[C@H]2c2ccc3c(c2)OCO3)cc1`, the inhibition was 59.1% (active).

Turning to `O=C(/C=C/c1ccccc1)CC(O)(c1ccccc1)C(F)(F)F` (stereo unspecified), the inhibition was 38.1% (active).
